From the supplement of paper PMC6555819

Columns and labels:
Assay in all cases: PBM binding z-score (relative to random genomic background probes); higher = stronger binding; sequences stand for … in GC…GCGATTGACAGCGTAGAATGAAGG
[1] = test system: RARb homodimer (NR concentration 270 nM)
How it was run: (§1)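 Probes were double-stranded and carried 34-nt variable regions with direct-repeat seeds, single-nucleotide variants, half-site ablations and random human genomic background sequences, printed on custom Agilent 4×180K protein-binding microarrays. Arrays were incubated 1 h with ligand-free nuclear receptor dimers in PBS pH 7.4, 2% milk, 0.02% Triton X-100, 1 mM DTT, 0.2 mg/mL BSA and 0.4 mg/ml salmon testes DNA. Antibodies against each partner (one per run) detected binding, and scanned fluorescence was regression-normalized. Binding z-scores use the random background probes as reference.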

[2] = test system: RARg:RXRa (NR concentration 270 nM, RXRa partner concentration 90 nM)
How it was run: as §1

[3] = test system: RARg homodimer (NR concentration 270 nM)
How it was run: as §1

[4] = test system: RXRa DBDmut IVT, anti-RXR (DBD mutation: RXRa K156A/R161A, NR concentration 90 nM)
How it was run: as §1

[5] = test system: RXRa homodimer (NR concentration 180 nM)
How it was run: as §1

[6] = test system: THRa:RXRa (NR concentration 90 nM, RXRa partner concentration 90 nM)
How it was run: as §1

[7] = test system: THRa homodimer (NR concentration 90 nM)
How it was run: as §1

[8] = test system: VDR homodimer (NR concentration 270 nM)
How it was run: as §1

| Sequence | PBM binding z-score [1] | PBM binding z-score [2] | PBM binding z-score [3] | PBM binding z-score [4] | PBM binding z-score [5] | PBM binding z-score [6] | PBM binding z-score [7] | PBM binding z-score [8] |
| --- | --- | --- | --- | --- | --- | --- | --- | --- |
| TCTAGAAGGCCAGAGGGTCACTCAAGAGGTACGG | 3.16 | 3.17 | 2.72 | 0.844 | 3.03 | 1.75 | -0.0793 | 0.435 |
| ACATGTAGGTTAGCTGGGGTCATTCAGACTAGGC | 3.72 | 4.24 | 2.97 | 2.34 | 5.59 | 5.12 | 3.49 | 5.66 |
| CAAACTAGGGCACCGGAAGGTCAAAGTCCGCATG | 4.51 | 5.51 | 4.44 | 0.724 | 3.84 | 3.25 | 0.924 | 1.45 |
| TCGAGCAGGTTACCAATGGGGCATTCAGCTTTCT | 0.557 | 1.36 | 0.389 | -0.436 | 0.616 | 0.235 | -0.786 | -0.843 |
| CGAACTAGGTCAGCCAGGACAGTGAATACATTGA | 2.65 | 3.04 | 4.54 | 1.2 | 1.54 | 3.12 | 1.45 | 0.353 |
| TCTTGTAGATCAACGGTTAAGAAAGCCGAAGCCT | -0.249 | -0.0923 | -0.227 | 0.721 | 0.21 | -0.24 | -0.541 | -0.227 |
| CGAACTAGGTCAGAACAGAACAGTGAAGGATGAT | 1.65 | 2.36 | 3.14 | 0.286 | 1.16 | 1.34 | -0.073 | -0.0834 |
| CCTACTGCGCCACGAAAGGTCATTGATTCAGTGA | 4.75 | 4.62 | 4 | 1.51 | 5.58 | 3.36 | 1.47 | 2.91 |
| CCAGACAGGTGAAAGGTAACCCAGTCTGGTACGC | 0.747 | 1.35 | 0.881 | -0.455 | 1.83 | 0.935 | -0.0283 | -0.223 |
| AGAATGAGGTTAAGATCAGGGACACAGAATACAT | 1.6 | 2.36 | 2.14 | 1.14 | 2.48 | 3.39 | 2 | 1.12 |
| GCAGACAGGTGAAACGCAGGTAACTCATGGTGGC | 0.0324 | 0.941 | 0.44 | -0.582 | 0.943 | 1 | -0.808 | -0.818 |
| CAAACTAGGTCAAGAGGTCAAAGTCCGCTTCCCG | 5.9 | 8.2 | 8.13 | 2.89 | 8.25 | 4.44 | 2.61 | 4.47 |
| CCTGGTAGGTCAATGGTCAGCTAAAGCAGCTCGC | 2.92 | 3.75 | 4.04 | 0.676 | 2.66 | 1.56 | 0.243 | 0.307 |
| TCATATAGGTAAACAGGTGAATGTCCGTAAGTTA | 0.605 | 0.347 | 0.272 | 1.27 | 1.03 | 0.567 | 0.511 | 0.283 |
